{
  "source": "the antibiotic and cytotoxicity screens of Wong et al. (2023)",
  "note": "About 3,300 (8.5%) of roughly 39,000 compounds were called active. The entries come from a sample that favours actives as a whole.",
  "data": [
    {"test_system": "HepG2", "assay": "cytotoxicity call (relative viability < 0.9)", "settings": "10 µM", "values": [
      {"smiles": "Cc1ccc(S(=O)(=O)N(C)C[C@H]2Oc3ccc(NS(=O)(=O)c4ccc(F)cc4)cc3CC(=O)N([C@@H](C)CO)C[C@H]2C)cc1", "cytotoxicity call": "inactive"},
      {"smiles": "C[C@H]1CN([C@@H](C)CO)C(=O)Cc2cc(NS(=O)(=O)c3ccccc3)ccc2O[C@@H]1CN(C)S(=O)(=O)c1ccc(F)cc1", "cytotoxicity call": "inactive"},
      {"smiles": "Cc1ccc(OCCn2c(CC(C)(C)C)nc3ccccc32)cc1", "cytotoxicity call": "inactive"},
      {"smiles": "C[C@@H]1CN([C@@H](C)CO)C(=O)c2cc(NC(=O)Nc3cccc4ccccc34)ccc2O[C@@H]1CN(C)Cc1ccc(C(F)(F)F)cc1", "cytotoxicity call": "active"},
      {"smiles": "C[C@@H]1CN([C@@H](C)CO)C(=O)c2cc(-c3cccnc3)cnc2O[C@H]1CN(C)C(=O)Nc1ccc2c(c1)OCO2", "cytotoxicity call": "inactive"},
      {"smiles": "N=C(CN1CCCCC1)NO", "cytotoxicity call": "inactive"},
      {"smiles": "CC(C)C[C@@H]1NC(=O)[C@@H](C(C)C)NC(=O)[C@@H]2CCCN2C(=O)[C@@H](CC(=O)O)NC(=O)[C@@H](Cc2c[nH]c3ccccc23)NC1=O", "cytotoxicity call": "inactive"},
      {"smiles": "C=C1CC2C3C=C(C)C4=CC(=O)CCC4(C)C3CCC2(C)C1(OC(C)=O)C(C)=O", "note": "(centres undefined)", "cytotoxicity call": "inactive"},
      {"smiles": "C[C@@H]1CN([C@@H](C)CO)C(=O)c2cc(NC(=O)Nc3ccc(C(F)(F)F)cc3)ccc2O[C@@H](C)CCCCO[C@@H]1CN(C)S(=O)(=O)c1ccc(F)cc1", "cytotoxicity call": "inactive"},
      {"smiles": "C[C@@H]1CN([C@@H](C)CO)C(=O)c2cccc(NC(=O)CCCCCC(=O)Nc3ccccc3N)c2O[C@H]1CN(C)CC1CCCCC1", "cytotoxicity call": "inactive"},
      {"smiles": "O=C(CN1CCNCC1)c1ccc(F)cc1", "cytotoxicity call": "inactive"},
      {"smiles": "Cc1ccc(S(=O)(=O)Nc2ccc3c(c2)C(=O)N([C@@H](C)CO)C[C@H](C)[C@@H](CN(C)C(=O)Nc2ccc(F)cc2)OCCCC[C@@H](C)O3)cc1", "cytotoxicity call": "inactive"},
      {"smiles": "C[C@@H]1CN([C@@H](C)CO)C(=O)Cc2cc(NC(=O)Nc3ccc(C(F)(F)F)cc3)ccc2O[C@H]1CN(C)S(C)(=O)=O", "cytotoxicity call": "inactive"},
      {"smiles": "C[C@@H]1CCCCO[C@@H](CN(C)C(=O)c2ccncc2)[C@H](C)CN([C@H](C)CO)C(=O)c2cc(NC(=O)NC3CCCCC3)ccc2O1", "cytotoxicity call": "inactive"},
      {"smiles": "C[C@@H]1CCCCO[C@H](CN(C)C(=O)C2CCCCC2)[C@H](C)CN([C@@H](C)CO)C(=O)c2cc(NC(=O)Nc3ccc4c(c3)OCO4)ccc2O1", "cytotoxicity call": "inactive"},
      {"smiles": "COc1cccc(S(=O)(=O)N[C@H]2C=C[C@H](CC(=O)NC3CCC3)O[C@H]2CO)c1", "cytotoxicity call": "inactive"},
      {"smiles": "Cc1noc(C)c1S(=O)(=O)Nc1ccc2c(c1)CC(=O)N([C@@H](C)CO)C[C@H](C)[C@H](CN(C)S(=O)(=O)c1ccc(Cl)cc1)O2", "cytotoxicity call": "inactive"},
      {"smiles": "C[C@@H]1CN([C@@H](C)CO)C(=O)c2cc(NC(=O)CCCCCC(=O)Nc3ccccc3N)ccc2O[C@H]1CN(C)CC1CCCCC1", "cytotoxicity call": "inactive"},
      {"smiles": "O=C(C[C@H]1CC[C@@H]2[C@H](COC[C@@H](O)CN2S(=O)(=O)c2ccccc2)O1)N1CCOCC1", "cytotoxicity call": "inactive"},
      {"smiles": "C[C@@H]1CCCCO[C@H](CN(C)S(=O)(=O)c2ccc(Cl)cc2)[C@@H](C)CN([C@H](C)CO)C(=O)c2cc(NC(=O)Cc3ccccc3)ccc2O1", "cytotoxicity call": "active"},
      {"smiles": "CC(C)NC(=O)N(C)C[C@H]1OCCCC[C@H](C)Oc2ccc(NC(=O)C3CCCCC3)cc2C(=O)N([C@H](C)CO)C[C@H]1C", "cytotoxicity call": "inactive"},
      {"smiles": "Cc1ccc(S(=O)(=O)Nc2ccc3c(c2)C(=O)N([C@H](C)CO)C[C@@H](C)[C@@H](CN(C)Cc2ccc(C(F)(F)F)cc2)OCCCC[C@H](C)O3)cc1", "cytotoxicity call": "active"},
      {"smiles": "C[C@H](CO)N1C[C@H](C)[C@@H](CN(C)Cc2ccc(Cl)c(Cl)c2)Oc2ccc(NC(=O)Cn3cnnn3)cc2CC1=O", "cytotoxicity call": "inactive"},
      {"smiles": "C[C@@H]1CN([C@H](C)CO)S(=O)(=O)c2ccc(C#Cc3ccncc3)cc2O[C@@H]1CN(C)C(=O)Nc1ccc2c(c1)OCO2", "cytotoxicity call": "active"},
      {"smiles": "O=C(C[C@H]1C=C[C@H](NC(=O)C2CC2)[C@H](CO)O1)NCCCN1CCOCC1", "cytotoxicity call": "inactive"},
      {"smiles": "COc1ccc(S(=O)(=O)Nc2ccc3c(c2)CC(=O)N([C@@H](C)CO)C[C@H](C)[C@H](CN(C)S(C)(=O)=O)O3)cc1", "cytotoxicity call": "inactive"},
      {"smiles": "COc1ccc(S(=O)(=O)Nc2ccc3c(c2)C(=O)N([C@H](C)CO)C[C@@H](C)[C@@H](CN(C)S(=O)(=O)c2ccc(Cl)cc2)OCCCC[C@@H](C)O3)cc1", "cytotoxicity call": "inactive"},
      {"smiles": "C=CCC[C@H](Cc1ccc(F)cc1)C(=O)O[C@@H](CNC(=O)[C@H](CC=C)CC(=O)N(CCO)Cc1ccccc1)c1ccccc1", "cytotoxicity call": "inactive"},
      {"smiles": "O=C(C[C@@H]1CC[C@H]2[C@@H](COC[C@@H](O)CN2CC2CCOCC2)O1)N1CCOCC1", "cytotoxicity call": "inactive"},
      {"smiles": "C[C@@H]1CCCCO[C@H](CN(C)S(C)(=O)=O)[C@@H](C)CN([C@@H](C)CO)C(=O)c2cc(NC(=O)Nc3ccc(C(F)(F)F)cc3)ccc2O1", "cytotoxicity call": "inactive"},
      {"smiles": "CCOC(=O)C1CCN(C)CC1", "cytotoxicity call": "inactive"},
      {"smiles": "Cc1cccc(C(=O)O)c1O", "cytotoxicity call": "inactive"},
      {"smiles": "C[C@H](CO)N1C[C@H](C)[C@H](CN(C)C(=O)CCC(F)(F)F)OCCCC[C@H](C)Oc2ccc(NC(=O)CCC(F)(F)F)cc2C1=O", "cytotoxicity call": "inactive"},
      {"smiles": "C[C@@H]1CN([C@H](C)CO)C(=O)c2cc(NC(=O)Nc3ccc(F)cc3)ccc2O[C@H]1CN(C)Cc1ccc(C(F)(F)F)cc1", "cytotoxicity call": "active"},
      {"smiles": "C[C@@H]1CN([C@H](C)CO)C(=O)c2cccc(NC(=O)C3CCOCC3)c2O[C@@H]1CN(C)S(=O)(=O)c1ccccc1", "cytotoxicity call": "inactive"},
      {"smiles": "CN(C)CCCCNC(=O)[C@@H]1C[C@@H]2C(=O)N[C@@H](CCCCN(C)C)C(=O)N2[C@@H]1c1cccc(OCCO)c1", "cytotoxicity call": "inactive"},
      {"smiles": "O=C(C[C@H]1CC[C@H](NS(=O)(=O)c2ccc(F)cc2)[C@@H](CO)O1)NCc1ccc(Cl)c(Cl)c1", "cytotoxicity call": "inactive"},
      {"smiles": "COc1ccc(S(=O)(=O)N(C)C[C@H]2Oc3ccc(NC(=O)c4ccncc4)cc3CC(=O)N([C@H](C)CO)C[C@H]2C)cc1", "cytotoxicity call": "inactive"},
      {"smiles": "COc1ccc(CN(C)C[C@@H]2OCCCC[C@@H](C)Oc3ccc(NC(=O)Nc4ccc(OC)cc4)cc3C(=O)N([C@@H](C)CO)C[C@H]2C)cc1", "cytotoxicity call": "inactive"},
      {"smiles": "C[C@@H]1CCCCO[C@H](CN(C)C(=O)c2ccccc2)[C@@H](C)CN([C@H](C)CO)C(=O)c2cc(NS(=O)(=O)c3ccc(F)cc3)ccc2O1", "cytotoxicity call": "inactive"},
      {"smiles": "C[C@@H]1CN([C@H](C)CO)S(=O)(=O)c2ccc(C#Cc3cccc(F)c3)cc2O[C@@H]1CN(C)CC1CC1", "cytotoxicity call": "inactive"},
      {"smiles": "COc1ccc(NC(=O)Nc2ccc3c(c2)C(=O)N([C@H](C)CO)C[C@@H](C)[C@H](CN(C)C(=O)NC2CCCCC2)OCCCC[C@H](C)O3)cc1", "cytotoxicity call": "inactive"},
      {"smiles": "Cc1ccc(S(=O)(=O)N(C)C[C@H]2Oc3ccc(NS(=O)(=O)c4ccc(F)cc4)cc3CC(=O)N([C@@H](C)CO)C[C@@H]2C)cc1", "cytotoxicity call": "active"},
      {"smiles": "C[C@@H]1CN([C@H](C)CO)C(=O)c2cc(NC(=O)Nc3cccc4ccccc34)ccc2O[C@@H]1CN(C)Cc1ccc(Oc2ccccc2)cc1", "cytotoxicity call": "active"},
      {"smiles": "C[C@@H]1CN([C@H](C)CO)C(=O)c2cc(C#Cc3ccncc3)cnc2O[C@@H]1CN(C)S(=O)(=O)c1ccccc1F", "cytotoxicity call": "inactive"},
      {"smiles": "C[C@@H]1CN([C@@H](C)CO)C(=O)c2cc(NC(=O)CCCCCC(=O)Nc3ccccc3N)ccc2O[C@@H]1CN(C)Cc1ccc(-c2ccccc2)cc1", "cytotoxicity call": "active"},
      {"smiles": "Cn1cnc(S(=O)(=O)N2C[C@@H](O)COC[C@H]3O[C@@H](CC(=O)NCc4cc(F)cc(F)c4)CC[C@@H]32)c1", "cytotoxicity call": "inactive"},
      {"smiles": "C[C@@H]1CN([C@@H](C)CO)C(=O)c2cccc(NC(=O)Nc3ccc4c(c3)OCO4)c2O[C@H]1CN(C)Cc1ccc(C(=O)Nc2ccccc2N)cc1", "cytotoxicity call": "inactive"},
      {"smiles": "C[C@@H]1CN([C@H](C)CO)C(=O)Cc2cc(NC(=O)Cc3cn(C)c4ccccc34)ccc2O[C@H]1CN(C)Cc1ccc(Cl)c(Cl)c1", "cytotoxicity call": "inactive"},
      {"smiles": "Cc1ccc(S(=O)(=O)N(C)C[C@H]2Oc3ccc(NC(=O)CCCN(C)C)cc3C(=O)N([C@H](C)CO)C[C@H]2C)cc1", "cytotoxicity call": "inactive"},
      {"smiles": "COCCOC(=O)N1C(=O)[C@@]2(c3cc(C#CC4=CCCCC4)ccc31)[C@H](c1ccccc1OCCO)N1[C@H](c3ccccc3)[C@H](c3ccccc3)OC(=O)[C@H]1[C@@H]2C(=O)N1CCc2cc(OC)c(OC)cc2C1", "cytotoxicity call": "inactive"},
      {"smiles": "CC(C)CC#Cc1ccc2c(c1)O[C@@H](CN(C)CC1CCOCC1)[C@H](C)CN([C@@H](C)CO)S2(=O)=O", "cytotoxicity call": "active"},
      {"smiles": "C[C@H]1CN([C@@H](C)CO)C(=O)c2cc(NS(=O)(=O)c3ccccc3)ccc2O[C@@H]1CN(C)Cc1ccc(Oc2ccccc2)cc1", "cytotoxicity call": "inactive"},
      {"smiles": "COc1ccccc1S(=O)(=O)N(C)C[C@H]1OCc2cnnn2CCCC(=O)N([C@@H](C)CO)C[C@@H]1C", "cytotoxicity call": "inactive"},
      {"smiles": "COc1ccc(C#Cc2ccc3c(c2)[C@]2(C(=O)N3)[C@H](c3ccc(OCCO)cc3)N3[C@H](c4ccccc4)[C@H](c4ccccc4)OC(=O)[C@H]3[C@@H]2C(=O)NC[C@H](O)c2ccccc2)cc1", "cytotoxicity call": "inactive"},
      {"smiles": "C[C@H](CO)N1C[C@H](C)[C@H](CN(C)Cc2ccc3c(c2)OCO3)Oc2c(NS(C)(=O)=O)cccc2C1=O", "cytotoxicity call": "inactive"},
      {"smiles": "C[C@H](CO)N1C[C@H](C)[C@H](CN(C)C(=O)Cc2ccccc2)OCCCC[C@H](C)Oc2ccc(NS(=O)(=O)c3ccc(Cl)cc3)cc2C1=O", "cytotoxicity call": "inactive"},
      {"smiles": "Cc1ccc(S(=O)(=O)N(C)C[C@@H]2Oc3ccc(NC(=O)CCN4CCOCC4)cc3C(=O)N([C@H](C)CO)C[C@@H]2C)cc1", "cytotoxicity call": "inactive"},
      {"smiles": "COc1ccc(NC(=O)Nc2cccc3c2O[C@H](CN(C)Cc2ccc(Oc4ccccc4)cc2)[C@@H](C)CN([C@@H](C)CO)C3=O)cc1", "cytotoxicity call": "inactive"}
    ]}
  ]
}
